# Test results reported in PubChem BioAssay (EPA / NIEHS).
# Inconclusive results are not listed. Active and inactive are the calls of the source. The calls were made as follows: active = hit-call score of the fitted dose curve at least 0.9, where 1 is the maximum; inconclusive = response in the unintended direction; inactive = score below 0.9.
# Experiments:
# [1] = target: human Beta-secretase (BACE), BACE1 (gene 23621) (UniProt P56817); assay: NVS_ENZ_hBACE: NovaScreen (NVS) Enzymatic Assay for human Beta-secretase (BACE) (AID 2283140);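 also: hits are inhibitors that reduce fluorescent substrate signal versus DMSO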
# Sequence of human Beta-secretase (BACE), BACE1 (gene 23621) (P56817 whole entry, looked up): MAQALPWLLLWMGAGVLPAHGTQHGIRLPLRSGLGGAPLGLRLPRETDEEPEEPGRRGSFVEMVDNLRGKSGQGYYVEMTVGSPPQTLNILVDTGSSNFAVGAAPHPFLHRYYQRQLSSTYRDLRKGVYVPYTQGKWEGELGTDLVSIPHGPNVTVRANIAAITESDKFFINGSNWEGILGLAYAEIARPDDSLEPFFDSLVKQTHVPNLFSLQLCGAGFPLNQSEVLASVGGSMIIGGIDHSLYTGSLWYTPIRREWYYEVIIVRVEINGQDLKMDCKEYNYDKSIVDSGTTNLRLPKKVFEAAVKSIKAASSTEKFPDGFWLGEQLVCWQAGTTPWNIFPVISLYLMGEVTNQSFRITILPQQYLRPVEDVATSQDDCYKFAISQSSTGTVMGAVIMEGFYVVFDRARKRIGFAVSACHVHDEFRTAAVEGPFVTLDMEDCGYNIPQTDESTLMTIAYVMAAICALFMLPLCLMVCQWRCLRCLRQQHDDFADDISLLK
# Procedure, shortened: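 Cell-free assay of recombinant Sf9-expressed human BACE with fluorescent substrate, read by fluorescence intensity after 1 h. Primary screen in duplicate at 25 uM; actives then run in concentration series; loss of signal relative to DMSO.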
# [2] = target: human Casein Kinase 1-delta (CK1D), CSNK1D (gene 1453) (UniProt P48730); assay: NVS_ENZ_hCK1D: NovaScreen (NVS) Enzymatic Assay for human Casein Kinase 1-delta (CK1D) (AID 2283148)
# Sequence of human Casein Kinase 1-delta (CK1D), CSNK1D (gene 1453) (P48730 whole entry, looked up): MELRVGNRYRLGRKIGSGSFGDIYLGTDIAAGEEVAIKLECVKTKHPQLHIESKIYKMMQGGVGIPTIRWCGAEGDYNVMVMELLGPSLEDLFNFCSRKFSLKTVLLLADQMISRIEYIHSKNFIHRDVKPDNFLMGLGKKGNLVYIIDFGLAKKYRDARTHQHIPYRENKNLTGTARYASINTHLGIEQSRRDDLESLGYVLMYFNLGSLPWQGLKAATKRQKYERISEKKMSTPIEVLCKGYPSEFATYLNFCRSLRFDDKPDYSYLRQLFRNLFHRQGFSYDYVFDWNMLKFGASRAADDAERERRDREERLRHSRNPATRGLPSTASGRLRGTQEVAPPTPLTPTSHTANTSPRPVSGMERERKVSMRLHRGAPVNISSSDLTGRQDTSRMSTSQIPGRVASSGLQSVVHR
# Procedure, shortened: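 Recombinant human CK1-delta, cell-free; fluorescent substrate with electrophoretic mobility-shift separation of product, read 1 h after dosing. Single 25 uM duplicate screen, then concentration-response up to 50 uM; loss of signal vs DMSO.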
# [3] = target: human Esterase Plasma (ES), BCHE (gene 590) (UniProt P06276); assay: NVS_ENZ_hES: NovaScreen (NVS) Enzymatic Assay for human Esterase Plasma (ES) (AID 2283157)
# Sequence of human Esterase Plasma (ES), BCHE (gene 590) (P06276 whole entry, looked up): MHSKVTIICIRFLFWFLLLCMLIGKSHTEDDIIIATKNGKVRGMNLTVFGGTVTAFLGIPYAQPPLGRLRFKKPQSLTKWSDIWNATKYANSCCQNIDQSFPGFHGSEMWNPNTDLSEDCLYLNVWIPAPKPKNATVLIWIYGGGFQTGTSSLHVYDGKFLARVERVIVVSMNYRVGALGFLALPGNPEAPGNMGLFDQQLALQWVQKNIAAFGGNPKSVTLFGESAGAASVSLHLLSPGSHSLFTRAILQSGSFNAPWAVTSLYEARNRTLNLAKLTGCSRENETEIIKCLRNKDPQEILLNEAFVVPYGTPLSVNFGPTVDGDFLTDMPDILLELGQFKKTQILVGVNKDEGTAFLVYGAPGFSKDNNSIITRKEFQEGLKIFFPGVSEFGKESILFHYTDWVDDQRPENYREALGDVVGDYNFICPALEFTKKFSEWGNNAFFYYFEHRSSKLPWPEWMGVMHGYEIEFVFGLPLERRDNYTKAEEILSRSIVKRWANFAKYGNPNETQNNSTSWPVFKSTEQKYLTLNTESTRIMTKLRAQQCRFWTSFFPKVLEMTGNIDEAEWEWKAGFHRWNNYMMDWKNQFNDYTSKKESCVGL
# Procedure, shortened: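 Esterase from human plasma, cell-free, colorimetric absorbance read 0.25 h after dosing. Screened at 25 uM in duplicate, with threshold-passing chemicals run in concentration-response up to 50 uM; loss of signal fitted versus DMSO.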
# [4] = target: human FYN Proto-Oncogene, Src family Tyrosine Kinase (Fyn), FYN (gene 2534) (UniProt P06241); assay: NVS_ENZ_hFyn: NovaScreen (NVS) Enzymatic Assay for human FYN Proto-Oncogene, Src family Tyrosine Kinase (Fyn) (AID 2283161)
# Procedure, shortened: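 Recombinant enzyme with fluorescent substrate, product separated by electrophoretic mobility shift; read 1 h after dosing. Duplicate 25 uM single-point screen, actives retested in concentration series; loss of signal vs DMSO.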
# [5] = target: Cytochrome P450 2C19 (Homo sapiens) (UniProt P33261); assay: NVS_ADME_hCYP2C19: NovaScreen (NVS) CYP450-related Enzyme Activity (ADME) Assay for human CYP2C19 (AID 2283113);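 also: potency for inhibition seen as loss of fluorescent signal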
# Procedure, shortened: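 Chemicals first screened in duplicate at 10 uM against recombinant human enzyme produced in insect cells; confirmed actives then run as concentration series. Fluorogenic substrate turnover read by fluorescence after 1 h, normalised to acetonitrile.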
# [6] = target: human AKT serine/threonine Kinase 1 (AKT1), AKT1 (gene 207) (UniProt P31749); assay: NVS_ENZ_hAKT1: NovaScreen (NVS) Enzymatic Assay for human AKT serine/threonine Kinase 1 (AKT1) (AID 2283138)
# Sequence of human AKT serine/threonine Kinase 1 (AKT1), AKT1 (gene 207) (P31749 whole entry, looked up): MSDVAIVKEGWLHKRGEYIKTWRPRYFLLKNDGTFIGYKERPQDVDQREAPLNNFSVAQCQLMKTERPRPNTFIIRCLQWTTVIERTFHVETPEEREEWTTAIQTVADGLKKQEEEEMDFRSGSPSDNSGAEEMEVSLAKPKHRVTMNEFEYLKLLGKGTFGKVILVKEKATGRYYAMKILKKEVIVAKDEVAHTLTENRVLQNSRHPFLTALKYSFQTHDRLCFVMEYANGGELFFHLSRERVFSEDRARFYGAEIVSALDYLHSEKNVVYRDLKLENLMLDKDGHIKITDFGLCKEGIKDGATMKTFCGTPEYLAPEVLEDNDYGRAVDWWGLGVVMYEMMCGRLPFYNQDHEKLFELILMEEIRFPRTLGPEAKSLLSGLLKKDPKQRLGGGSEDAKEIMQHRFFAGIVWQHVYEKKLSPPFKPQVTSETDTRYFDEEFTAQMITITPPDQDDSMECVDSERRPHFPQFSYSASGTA
# Procedure, shortened: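 Recombinant human AKT1 with a specific substrate, product separated by electrophoretic mobility shift, read after 1 h. Compounds at 25 uM in duplicate, then concentration-response up to 50 uM for hits; inhibition relative to DMSO.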
# [7] = target: human Dual Specificity Protein Phosphatase 3 (DUSP3), DUSP3 (gene 1845) (UniProt P51452); assay: NVS_ENZ_hDUSP3: NovaScreen (NVS) Enzymatic Assay for human Dual Specificity Protein Phosphatase 3 (DUSP3) (AID 2283152);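 also: phosphatase activity of recombinant human DUSP3 on a fluorogenic substrate without cells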
# Sequence of human Dual Specificity Protein Phosphatase 3 (DUSP3), DUSP3 (gene 1845) (P51452 whole entry, looked up): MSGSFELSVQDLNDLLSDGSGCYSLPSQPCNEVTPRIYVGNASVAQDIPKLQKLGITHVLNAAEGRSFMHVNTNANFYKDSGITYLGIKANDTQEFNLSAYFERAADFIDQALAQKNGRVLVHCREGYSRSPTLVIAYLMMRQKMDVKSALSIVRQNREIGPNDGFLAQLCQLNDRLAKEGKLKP
# Procedure, shortened: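 Cell-free assay with recombinant human DUSP3 and fluorogenic substrate, read by fluorescence intensity. Primary screen ran duplicate at 25 uM; actives followed up in concentration series; loss of signal versus DMSO scored.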
# Caspase-3 (Homo sapiens) = Caspase-3 (Homo sapiens) (UniProt P42574); assay: NVS_ENZ_hCASP3: NovaScreen (NVS) Enzymatic Assay for human Caspase 3 (CASP3) (AID 2283139)
# Sequence of Caspase-3 (Homo sapiens) (P42574 whole entry, looked up): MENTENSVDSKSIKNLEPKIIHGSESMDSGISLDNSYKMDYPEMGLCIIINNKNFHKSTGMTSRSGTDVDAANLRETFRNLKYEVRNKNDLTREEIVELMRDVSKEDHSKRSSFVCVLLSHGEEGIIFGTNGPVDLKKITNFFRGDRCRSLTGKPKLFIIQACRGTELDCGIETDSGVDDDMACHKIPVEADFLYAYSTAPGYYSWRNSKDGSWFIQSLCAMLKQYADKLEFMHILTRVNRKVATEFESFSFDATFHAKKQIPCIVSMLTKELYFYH
# Procedure, shortened: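 Recombinant human caspase-3 from E. coli with a fluorogenic substrate, read by fluorescence 1 h after dosing. Primary screen in duplicate at 25 uM. Actives (for example ≥30% inhibition) rerun as concentration-response up to 50 uM.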
# [8] = target: human Caspase 5 (CASP5), CASP5 (gene 838) (UniProt P51878); assay: NVS_ENZ_hCASP5: NovaScreen (NVS) Enzymatic Assay for human Caspase 5 (CASP5) (AID 2283137)
# Sequence of human Caspase 5 (CASP5), CASP5 (gene 838) (P51878 whole entry, looked up): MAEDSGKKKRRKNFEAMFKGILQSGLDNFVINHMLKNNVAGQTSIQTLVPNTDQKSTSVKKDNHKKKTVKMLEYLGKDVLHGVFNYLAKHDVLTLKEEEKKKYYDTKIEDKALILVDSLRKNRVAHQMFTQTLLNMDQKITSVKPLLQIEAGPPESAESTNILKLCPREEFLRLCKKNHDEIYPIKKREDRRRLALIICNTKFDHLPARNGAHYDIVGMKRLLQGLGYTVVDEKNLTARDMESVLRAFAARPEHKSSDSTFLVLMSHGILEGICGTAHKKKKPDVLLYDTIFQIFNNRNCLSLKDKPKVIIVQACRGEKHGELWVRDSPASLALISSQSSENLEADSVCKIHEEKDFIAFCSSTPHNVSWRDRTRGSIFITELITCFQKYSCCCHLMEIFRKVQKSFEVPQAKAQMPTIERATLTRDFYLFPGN
# Procedure, shortened: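 Recombinant human caspase 5 expressed in E. coli, fluorogenic substrate, fluorescence read 2 h after dosing. Single-point 25 uM duplicate screen, then concentration-response to maximum 50 uM for actives; DMSO baseline.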
# [9] = target: human Caspase 8 (CASP8), CASP8 (gene 841) (UniProt Q14790); assay: NVS_ENZ_hCASP8: NovaScreen (NVS) Enzymatic Assay for human Caspase 8 (CASP8) (AID 2283146)
# Sequence of human Caspase 8 (CASP8), CASP8 (gene 841) (Q14790 whole entry, looked up): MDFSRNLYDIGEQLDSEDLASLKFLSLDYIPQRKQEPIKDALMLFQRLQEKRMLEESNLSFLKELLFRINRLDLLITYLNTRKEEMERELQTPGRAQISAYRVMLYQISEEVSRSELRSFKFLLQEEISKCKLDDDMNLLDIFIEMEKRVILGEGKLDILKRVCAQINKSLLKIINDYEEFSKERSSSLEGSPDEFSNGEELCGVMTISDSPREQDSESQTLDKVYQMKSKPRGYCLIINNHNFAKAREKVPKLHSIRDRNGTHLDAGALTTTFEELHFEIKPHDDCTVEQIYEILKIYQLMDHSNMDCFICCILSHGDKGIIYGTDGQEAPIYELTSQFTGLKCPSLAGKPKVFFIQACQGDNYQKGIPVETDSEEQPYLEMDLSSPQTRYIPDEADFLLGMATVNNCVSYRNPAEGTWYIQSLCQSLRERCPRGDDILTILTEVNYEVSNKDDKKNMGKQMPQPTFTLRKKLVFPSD
# Procedure, shortened: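 E. coli-expressed enzyme was used in a cell-free fluorogenic substrate assay read 1 h after dosing. Loss of signal was scored relative to DMSO, and the primary screen was run in duplicate at 25 uM.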
# [10] = target: human Elastase, ELANE (gene 1991) (UniProt P08246); assay: NVS_ENZ_hElastase: NovaScreen (NVS) Enzymatic Assay for human Elastase (AID 2283153)
# Sequence of human Elastase, ELANE (gene 1991) (P08246 whole entry, looked up): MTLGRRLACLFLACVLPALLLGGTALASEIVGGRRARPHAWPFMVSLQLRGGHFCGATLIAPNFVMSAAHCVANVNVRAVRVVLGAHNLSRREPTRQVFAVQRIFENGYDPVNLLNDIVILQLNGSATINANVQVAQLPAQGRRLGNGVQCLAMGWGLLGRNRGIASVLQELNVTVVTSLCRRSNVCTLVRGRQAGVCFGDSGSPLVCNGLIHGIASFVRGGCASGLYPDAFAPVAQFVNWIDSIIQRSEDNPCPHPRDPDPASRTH
# Procedure, shortened: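 Cell-free elastase from human neutrophils, 1.5 h after dosing, activity read by absorbance. Primary screen in duplicate at 25 uM; hits (e.g., 30% inhibition) rerun in singleton concentration-response up to 50 uM, fitted versus DMSO.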
# [11] = target: human Colony Stimulating Factor 1 Receptor (CSF1R), CSF1R (gene 1436) (UniProt P07333); assay: NVS_ENZ_hCSF1R: NovaScreen (NVS) Enzymatic Assay for human Colony Stimulating Factor 1 Receptor (CSF1R) (AID 2283150)
# Sequence of human Colony Stimulating Factor 1 Receptor (CSF1R), CSF1R (gene 1436) (P07333 whole entry, looked up): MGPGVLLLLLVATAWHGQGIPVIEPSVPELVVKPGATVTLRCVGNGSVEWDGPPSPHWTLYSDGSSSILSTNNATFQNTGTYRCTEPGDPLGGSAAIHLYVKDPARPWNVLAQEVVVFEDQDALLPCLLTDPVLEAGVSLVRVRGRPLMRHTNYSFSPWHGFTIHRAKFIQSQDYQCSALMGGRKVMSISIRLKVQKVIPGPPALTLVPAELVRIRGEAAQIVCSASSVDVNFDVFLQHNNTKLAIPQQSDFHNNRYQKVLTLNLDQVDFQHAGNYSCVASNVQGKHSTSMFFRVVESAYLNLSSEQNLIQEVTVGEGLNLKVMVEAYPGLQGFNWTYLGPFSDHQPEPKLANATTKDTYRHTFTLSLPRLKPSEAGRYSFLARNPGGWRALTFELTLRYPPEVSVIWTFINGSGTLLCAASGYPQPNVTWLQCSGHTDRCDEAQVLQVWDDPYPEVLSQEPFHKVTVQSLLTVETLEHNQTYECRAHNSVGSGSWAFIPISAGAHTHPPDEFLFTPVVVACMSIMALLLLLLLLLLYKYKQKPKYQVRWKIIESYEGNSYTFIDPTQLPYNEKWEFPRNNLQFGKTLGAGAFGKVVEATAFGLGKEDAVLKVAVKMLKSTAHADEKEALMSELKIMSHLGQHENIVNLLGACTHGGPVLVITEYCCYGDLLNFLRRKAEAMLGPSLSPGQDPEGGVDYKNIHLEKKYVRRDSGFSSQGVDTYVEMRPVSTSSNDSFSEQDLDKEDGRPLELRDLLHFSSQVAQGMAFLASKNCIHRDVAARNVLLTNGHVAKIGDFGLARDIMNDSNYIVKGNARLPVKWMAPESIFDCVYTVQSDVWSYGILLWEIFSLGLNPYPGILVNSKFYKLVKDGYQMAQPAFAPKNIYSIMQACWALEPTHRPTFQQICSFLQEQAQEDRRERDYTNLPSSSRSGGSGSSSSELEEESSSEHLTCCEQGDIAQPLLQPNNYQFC
# Procedure, shortened: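 Cell-free recombinant human CSF1R kinase with fluorescent substrate, product separated by electrophoretic mobility shift; read 1 h after dosing. Primary screen at 25 uM in duplicate, actives then in concentration-response up to 50 uM, relative to DMSO.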
smiles,measurement,setting,value
CC(C)(C)c1ccc(O)c(C(C)(C)C)c1,outcome,[1],inactive
COC(=O)CCCCC(=O)OC,outcome,[1],inactive
CCN(CC)CCNc1ccc(CNC=O)c2sc3ccc(OC)cc3c(=O)c12,AC50,[2],6.5 µM (active)
same,AC50,[3],751 nM (active)
same,AC50,[4],2.1 µM (active)
O=C(O)c1ccccc1C(c1ccc(O)cc1)c1ccc(O)cc1,AC50,[5],5.38 µM (active)
same,outcome,[2],inactive
O=c1c(-c2ccc(O)cc2)coc2cc(O)ccc12,outcome,[2],inactive
OC1CCC(C2CCCCC2)CC1 (stereo not drawn),outcome,[3],inactive
CCCCCCCCOC(=O)CCCCCCCCC(=O)OCCCCCCCC,outcome,[6],inactive
same,outcome,[7],inactive
CC(O)CO (stereo not drawn),outcome,Caspase-3 (Homo sapiens),inactive
c1ccc2cc3c(ccc4ccccc43)cc2c1,outcome,[8],inactive
same,outcome,[9],inactive
same,AC50,[10],46.9 µM (active)
CCCCC(CC)COC(=O)CCCCC(=O)OCC(CC)CCCC (stereo not drawn),outcome,[7],inactive
CCCCC(CC)COC(=O)CCCCC(=O)OCc1ccccc1 (stereo not drawn),AC50,[5],13.2 µM (active)
same,outcome,[3],inactive
C=C(C)C(=O)OCCC(F)(F)C(F)(F)C(F)(F)C(F)(F)C(F)(F)C(F)(F)F,AC50,[9],1.96 µM (active)
CCCOC(=O)c1ccc(O)cc1,outcome,[11],inactive
CCCCCCCCCCCCCCCS(=O)(=O)Oc1ccccc1,AC50,[5],5 µM (active)
same,outcome,[7],inactive
same,outcome,[10],inactive
